Molecules are shown by their SMILES. Results filed as inconclusive are left out. Where a call stands in place of a potency, no number is given. The source made the active and inactive calls. Calls follow the shape of the dose curve; as a rule, active = well fitted curve in the direction sought with a large enough effect; inconclusive = small, poorly fitted or top-dose-only effect, or another doubt; inactive = no such curve, though single readings can be large; an effect the other way counts as inactive or inconclusive. Bridge positions count the residues as written; N and C are the ends. Square brackets hold non-standard residues; d marks the D form. Peptide text beside a SMILES is read from it. * marks the point of attachment. AFC = O=c1cc(C(F)(F)F)c2ccc(N*)cc2o1; NMeY = CN[CH](Cc1ccc(O)cc1)C(=O)O

For experiment [1], the target named is Aldehyde dehydrogenase, mitochondrial (Homo sapiens) (UniProt P05091). Kind of experiment: qHTS for Inhibitors of the Aldehyde Dehydrogenase Family (ALDH2) Primary screen (AID 2061308). Also: nearly all actives have a fitted effect of over 55% in size.
For experiment [2], the target named is Retinaldehyde dehydrogenase 3 (Homo sapiens) (UniProt P47895). The experiment in a line: qHTS for Inhibitors of the Aldehyde Dehydrogenase Family (ALDH1A3) Primary screen (AID 2061315).

With `CCC(C)C1NC(=O)C2CCCN2C(=O)C(NC(C)=O)C(C)OC(=O)C(Cc2ccc(OC)cc2)N(C)C(=O)C2CCCN2C(=O)C(C(C)C)NC1=O` (configuration not stated) (Ac-TPIVP[NMeY](Me); ester 1-C; configuration not given here), the Potency result in experiment [1] and in experiment [2] was “inactive” throughout.

Regarding `O=C(O)/C=C/c1ccc(O[C@@H]2O[C@H](CO)[C@@H](O)[C@H](O)[C@H]2O)cc1`, the Potency entry in experiment [1] and in experiment [2] was “inactive” throughout.

For the compound `COc1ccc2c(c1)C(=O)N(CCc1ccc(S(=O)(=O)NC(=O)NC3CCCCC3)cc1)C(=O)C2(C)C`, the Potency entry in experiment [1] and in experiment [2] was “inactive” in each case.

For `C=C(CO)C12OC1C1(C)C(=CC2=O)C(O)C(O)CC1C` (configuration not stated), the Potency entry in experiment [1] and in experiment [2] was “inactive” each time.

For `CC(=O)N[C@@H](Cc1c[nH]c2ccccc12)C(=O)N[C@@H](CCC(=O)O)C(=O)N[C@@H](Cc1cnc[nH]1)C(=O)N[C@@H](CC(=O)O)C(=O)Nc1ccc2c(C(F)(F)F)cc(=O)oc2c1` (Ac-WEHD-{AFC}), the Potency entry in experiment [1] and in experiment [2] was “inactive” each time.

Consider `C=C(C(=O)O)C1CCC2(C)CCC(O)C(C)(O)C2C1` (configuration not stated), for which the Potency result in experiment [1] and in experiment [2] was “inactive” each time.

For `CC(=C/C(=O)O)/C=C/[C@]1(O)[C@@]2(C)CO[C@]1(C)C[C@H](O[C@@H]1O[C@H](CO)[C@@H](O)[C@H](O)[C@H]1O)C2`, the Potency result in experiment [1] and in experiment [2] was “inactive” each time.

For the compound `CC(=O)OC(CSC1CCC(=O)OC(C)CCC(=O)C1)C(=O)O` (configuration not stated), the Potency entry in experiment [1] and in experiment [2] was “inactive” each time.

For the compound `CC(C)S(=O)(=O)NC[C@@H]1CC(c2ccc(N3CCCC3)c(F)c2)=NO1`, the Potency result in experiment [1] and in experiment [2] was “inactive” each time.

For `CC(=O)Nc1ccc(S(=O)(=O)Nc2cc(C)on2)cc1`, the Potency entry in experiment [1] and in experiment [2] was “inactive” in each case.

Regarding `CC(C)(C)c1ccc(C(=O)Nc2cn3cc(-n4ccnc4)ccc3n2)cc1`, the Potency result in experiment [1] and in experiment [2] was “inactive” each time.

Turning to `C[C@@H]1O[C@@H](O[C@H]2[C@H](O[C@H]3[C@H](O[C@H]4CC[C@@]5(C=O)C(CC[C@]6(C)C5CC=C5C7CC(C)(C)C[C@@H](O)[C@]7(C)CC[C@]56C)C4(C)C)O[C@H](C(=O)O)[C@@H](O)[C@@H]3O)OC[C@@H](O)[C@@H]2O)[C@H](O)[C@H](O)[C@H]1O` (some centres not stated), the Potency entry in experiment [1] and in experiment [2] was “inactive” in each case.

As to `C=CC(C)(C)O[C@@H]1O[C@H](CO[C@@H]2OC[C@](O)(CO)[C@H]2O)[C@@H](O)[C@H](O)[C@H]1O`, the Potency entry in experiment [1] and in experiment [2] was “inactive” each time.

Consider `C=C1C(=O)O[C@@H]2C[C@H](C)[C@@]3(O)C=C(C(C)=O)[C@]4(CC3C[C@H]12)C(=O)O[C@H]1C[C@@H](C)C(CCC(C)=O)=CC[C@H]14` (some centres not stated), for which the Potency entry in experiment [1] and in experiment [2] was “inactive” each time.

Regarding `CC(C)(O)C(O)C(=O)OCc1ccc(O[C@@H]2O[C@H](CO)[C@@H](O)[C@H](O)[C@H]2O)cc1` (some centres not stated), the Potency result in experiment [1] and in experiment [2] was “inactive” each time.

As for `CC1(C)CC[C@]2(C(=O)O)CC[C@]3(C)C(=CCC4[C@@]5(C)CC[C@H](O[C@@H]6O[C@H](C(=O)O)[C@@H](O)[C@H](O)[C@H]6O)C(C)(CO)C5CC[C@]43C)C2C1` (some centres not stated), the Potency entry in experiment [1] and in experiment [2] was “inactive” in each case.

For the origin of these results see PubChem BioAssay (NCATS).
